# In paper PMC12350791:
# Assays:
# Assay in all cases: cross-linking mass spectrometry
# Details in all cases: DSBSO, in cells or nuclear extract, not told apart
# NAP1L4 = NAP1L4 (UniProt Q99733)
# NCAPD2 = NCAPD2 (UniProt Q15021)
# NCBP1 = NCBP1 (UniProt Q09161)
# NDUFA5 = NDUFA5 (UniProt Q16718)
# NDUFA6 = NDUFA6 (UniProt P56556)
# NDUFAF4 = NDUFAF4 (UniProt Q9P032)
# NDUFS2 = NDUFS2 (UniProt O75306)
# NIP7 = NIP7 (UniProt Q9Y221)
# NMI = NMI (UniProt Q13287)
# NOC4L = NOC4L (UniProt Q9BVI4)
# NOL7 = NOL7 (UniProt Q9UMY1)
# NPM1 = NPM1 (UniProt P06748)
# NUDT5 = NUDT5 (UniProt Q9UKK9)
# NUP160 = NUP160 (UniProt Q12769)
# RAE1 = RAE1 (UniProt P78406)
# NUP50 = NUP50 (UniProt Q9UKX7)
# NUP62 = NUP62 (UniProt P37198)
# NUP85 = NUP85 (UniProt Q9BW27)
# NUP88 = NUP88 (UniProt Q99567)
# OSBPL11 = OSBPL11 (UniProt Q9BXB4)
# PAFAH1B2 = PAFAH1B2 (UniProt P68402)
# PAM16 = PAM16 (UniProt Q9Y3D7)
# Sequence of PAM16 (Q9Y3D7 whole entry): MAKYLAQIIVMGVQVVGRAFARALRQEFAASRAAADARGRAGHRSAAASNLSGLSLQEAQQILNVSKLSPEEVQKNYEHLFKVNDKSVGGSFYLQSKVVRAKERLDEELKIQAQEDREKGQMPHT
# PAXBP1 = PAXBP1 (UniProt Q9Y5B6)
# PDE4DIP = PDE4DIP (UniProt Q5VU43)
# PELP1 = PELP1 (UniProt Q8IZL8)
# PFKP = PFKP (UniProt Q01813)
# PHC2 = PHC2 (UniProt Q8IXK0)
# PNN = PNN (UniProt Q9H307)
# PNO1 = PNO1 (UniProt Q9NRX1)
# RPL23A = RPL23A (UniProt P62750)
# PRPF31 = PRPF31 (UniProt Q8WWY3)
# PSME2 = PSME2 (UniProt Q9UL46)
# PUF60 = PUF60 (UniProt Q9UHX1)
# RAD50 = RAD50 (UniProt Q92878)
# Sequence of RAD50 (Q92878 whole entry): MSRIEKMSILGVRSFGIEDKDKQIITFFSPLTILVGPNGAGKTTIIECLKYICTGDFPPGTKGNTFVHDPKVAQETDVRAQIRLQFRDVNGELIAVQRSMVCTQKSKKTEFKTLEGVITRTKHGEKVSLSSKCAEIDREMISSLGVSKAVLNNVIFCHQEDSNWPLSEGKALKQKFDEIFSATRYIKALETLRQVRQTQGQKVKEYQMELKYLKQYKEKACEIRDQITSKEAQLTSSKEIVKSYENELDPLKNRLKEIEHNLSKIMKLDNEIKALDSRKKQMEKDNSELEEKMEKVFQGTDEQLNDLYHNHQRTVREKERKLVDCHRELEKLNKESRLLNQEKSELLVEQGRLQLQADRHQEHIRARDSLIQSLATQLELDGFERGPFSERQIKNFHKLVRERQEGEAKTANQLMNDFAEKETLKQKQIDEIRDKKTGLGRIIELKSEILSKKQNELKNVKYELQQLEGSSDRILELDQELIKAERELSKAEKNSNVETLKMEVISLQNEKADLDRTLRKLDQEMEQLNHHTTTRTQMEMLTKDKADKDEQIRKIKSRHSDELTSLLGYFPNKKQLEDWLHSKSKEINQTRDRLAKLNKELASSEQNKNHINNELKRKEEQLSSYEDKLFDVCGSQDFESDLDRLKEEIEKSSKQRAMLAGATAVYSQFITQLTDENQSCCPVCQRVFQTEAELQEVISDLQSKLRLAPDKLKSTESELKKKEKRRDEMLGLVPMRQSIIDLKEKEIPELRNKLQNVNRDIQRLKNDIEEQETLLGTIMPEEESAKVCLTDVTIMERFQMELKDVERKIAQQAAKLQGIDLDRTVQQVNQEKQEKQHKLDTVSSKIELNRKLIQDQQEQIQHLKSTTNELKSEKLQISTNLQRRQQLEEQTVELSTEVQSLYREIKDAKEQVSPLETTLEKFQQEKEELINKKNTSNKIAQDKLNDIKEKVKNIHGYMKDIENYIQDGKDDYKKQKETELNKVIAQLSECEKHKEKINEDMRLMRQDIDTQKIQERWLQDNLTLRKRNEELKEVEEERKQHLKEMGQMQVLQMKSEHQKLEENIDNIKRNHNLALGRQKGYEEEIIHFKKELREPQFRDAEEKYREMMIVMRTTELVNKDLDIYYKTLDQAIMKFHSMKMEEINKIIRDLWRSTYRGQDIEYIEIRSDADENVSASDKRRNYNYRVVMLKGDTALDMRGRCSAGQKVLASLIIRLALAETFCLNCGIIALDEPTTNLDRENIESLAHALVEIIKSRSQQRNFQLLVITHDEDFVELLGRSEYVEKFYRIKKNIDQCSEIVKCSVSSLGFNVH
# RAN = RAN (UniProt P62826)
# RNF20 = RNF20 (UniProt Q5VTR2)
# RPF1 = RPF1 (UniProt Q9H9Y2)
# Sequence of RPF1 (Q9H9Y2 whole entry): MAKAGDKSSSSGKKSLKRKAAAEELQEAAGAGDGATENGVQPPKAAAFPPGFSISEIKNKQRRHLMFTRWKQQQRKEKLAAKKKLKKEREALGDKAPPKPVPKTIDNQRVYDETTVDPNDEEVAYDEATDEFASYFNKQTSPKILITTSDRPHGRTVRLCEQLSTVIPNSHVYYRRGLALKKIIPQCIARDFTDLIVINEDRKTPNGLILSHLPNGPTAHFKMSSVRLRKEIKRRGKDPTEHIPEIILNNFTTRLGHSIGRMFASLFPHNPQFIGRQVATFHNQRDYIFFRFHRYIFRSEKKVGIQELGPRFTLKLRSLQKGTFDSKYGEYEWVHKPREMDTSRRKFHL
# RPLP2 = RPLP2 (UniProt P05387)
# RREB1 = RREB1 (UniProt Q92766)
# SIN3A = SIN3A (UniProt Q96ST3)
# RSL24D1 = RSL24D1 (UniProt Q9UHA3)
# RTCB = RTCB (UniProt Q9Y3I0)
# RUVBL2 = RUVBL2 (UniProt Q9Y230)
# RWDD1 = RWDD1 (UniProt Q9H446)
# SDHA = SDHA (UniProt P31040)
# SEH1L = SEH1L (UniProt Q96EE3)
# SEPTIN11 = SEPTIN11 (UniProt Q9NVA2)
# SEPTIN2 = SEPTIN2 (UniProt Q15019)
# SERBP1 = SERBP1 (UniProt Q8NC51)
# Sequence of HDAC1, Q13547 (Q13547 whole entry): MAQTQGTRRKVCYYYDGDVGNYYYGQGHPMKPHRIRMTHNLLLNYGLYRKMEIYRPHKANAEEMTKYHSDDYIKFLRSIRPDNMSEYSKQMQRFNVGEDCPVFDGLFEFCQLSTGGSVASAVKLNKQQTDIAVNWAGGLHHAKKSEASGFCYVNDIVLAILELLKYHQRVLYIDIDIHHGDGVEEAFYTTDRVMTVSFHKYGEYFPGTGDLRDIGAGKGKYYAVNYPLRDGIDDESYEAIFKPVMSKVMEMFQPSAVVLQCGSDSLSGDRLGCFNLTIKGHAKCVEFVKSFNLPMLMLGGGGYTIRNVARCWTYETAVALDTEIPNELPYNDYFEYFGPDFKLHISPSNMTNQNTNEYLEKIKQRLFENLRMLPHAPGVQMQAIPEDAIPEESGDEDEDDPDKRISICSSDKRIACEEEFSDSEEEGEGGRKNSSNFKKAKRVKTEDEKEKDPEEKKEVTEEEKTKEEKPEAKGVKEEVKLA
# Sequence of NDUFS7, O75251 (O75251 whole entry): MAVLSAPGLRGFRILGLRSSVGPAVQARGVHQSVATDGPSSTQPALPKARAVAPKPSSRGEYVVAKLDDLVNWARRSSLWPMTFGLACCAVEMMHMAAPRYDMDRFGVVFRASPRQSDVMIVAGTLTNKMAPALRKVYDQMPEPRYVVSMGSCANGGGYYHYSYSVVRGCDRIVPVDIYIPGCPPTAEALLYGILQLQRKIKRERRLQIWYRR
# Sequence of NUP98, P52948 (P52948 whole entry): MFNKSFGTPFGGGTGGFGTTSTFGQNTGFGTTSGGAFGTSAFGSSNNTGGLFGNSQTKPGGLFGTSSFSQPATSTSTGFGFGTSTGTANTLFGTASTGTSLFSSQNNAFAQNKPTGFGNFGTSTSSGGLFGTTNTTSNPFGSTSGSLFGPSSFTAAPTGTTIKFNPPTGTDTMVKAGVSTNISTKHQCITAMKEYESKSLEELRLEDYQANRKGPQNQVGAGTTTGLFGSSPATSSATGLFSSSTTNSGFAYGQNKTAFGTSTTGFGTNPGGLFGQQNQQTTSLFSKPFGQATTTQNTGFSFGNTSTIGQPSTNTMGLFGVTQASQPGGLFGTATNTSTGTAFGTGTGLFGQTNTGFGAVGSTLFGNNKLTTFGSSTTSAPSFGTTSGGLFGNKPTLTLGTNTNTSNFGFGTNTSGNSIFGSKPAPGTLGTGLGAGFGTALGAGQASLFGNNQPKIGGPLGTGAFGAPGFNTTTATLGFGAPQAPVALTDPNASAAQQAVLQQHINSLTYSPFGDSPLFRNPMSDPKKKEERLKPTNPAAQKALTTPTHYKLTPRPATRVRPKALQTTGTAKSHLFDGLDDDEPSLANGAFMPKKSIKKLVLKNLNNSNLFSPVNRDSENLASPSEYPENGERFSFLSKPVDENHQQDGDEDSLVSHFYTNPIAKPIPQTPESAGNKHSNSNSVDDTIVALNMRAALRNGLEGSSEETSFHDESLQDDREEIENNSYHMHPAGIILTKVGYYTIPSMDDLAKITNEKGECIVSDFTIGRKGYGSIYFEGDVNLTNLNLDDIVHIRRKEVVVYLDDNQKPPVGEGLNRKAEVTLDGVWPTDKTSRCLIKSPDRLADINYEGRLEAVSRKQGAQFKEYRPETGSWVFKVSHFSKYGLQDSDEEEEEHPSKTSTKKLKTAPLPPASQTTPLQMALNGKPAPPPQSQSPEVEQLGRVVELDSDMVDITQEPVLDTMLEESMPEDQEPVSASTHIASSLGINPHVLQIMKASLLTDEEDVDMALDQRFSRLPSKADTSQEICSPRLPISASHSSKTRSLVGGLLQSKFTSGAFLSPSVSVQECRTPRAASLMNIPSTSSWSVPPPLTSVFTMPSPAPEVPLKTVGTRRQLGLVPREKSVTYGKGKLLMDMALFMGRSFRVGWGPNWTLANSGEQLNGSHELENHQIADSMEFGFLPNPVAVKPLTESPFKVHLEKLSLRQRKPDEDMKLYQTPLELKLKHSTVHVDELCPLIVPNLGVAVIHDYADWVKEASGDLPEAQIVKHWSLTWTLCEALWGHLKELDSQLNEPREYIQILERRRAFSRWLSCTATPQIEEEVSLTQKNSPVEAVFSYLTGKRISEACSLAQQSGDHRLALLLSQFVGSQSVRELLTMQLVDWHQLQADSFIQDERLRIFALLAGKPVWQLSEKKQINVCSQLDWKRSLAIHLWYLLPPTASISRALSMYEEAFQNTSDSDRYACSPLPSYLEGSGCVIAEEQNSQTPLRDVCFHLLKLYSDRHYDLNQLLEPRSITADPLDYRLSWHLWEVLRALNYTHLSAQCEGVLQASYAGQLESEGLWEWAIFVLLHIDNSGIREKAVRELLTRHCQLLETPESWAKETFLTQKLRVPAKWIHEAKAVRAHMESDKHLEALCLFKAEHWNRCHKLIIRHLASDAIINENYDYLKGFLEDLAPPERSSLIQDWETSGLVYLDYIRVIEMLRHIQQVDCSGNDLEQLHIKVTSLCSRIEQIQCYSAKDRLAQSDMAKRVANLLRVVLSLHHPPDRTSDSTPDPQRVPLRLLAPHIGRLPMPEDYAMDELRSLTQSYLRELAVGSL
# Sequence of NDUFAF4 (Q9P032 whole entry): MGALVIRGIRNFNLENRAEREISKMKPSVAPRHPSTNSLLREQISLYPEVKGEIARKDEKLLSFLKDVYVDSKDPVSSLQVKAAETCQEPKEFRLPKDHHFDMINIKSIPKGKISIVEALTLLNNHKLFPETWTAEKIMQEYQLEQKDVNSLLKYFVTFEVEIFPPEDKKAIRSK
# Sequence of ACTR1B, P42025 (P42025 whole entry): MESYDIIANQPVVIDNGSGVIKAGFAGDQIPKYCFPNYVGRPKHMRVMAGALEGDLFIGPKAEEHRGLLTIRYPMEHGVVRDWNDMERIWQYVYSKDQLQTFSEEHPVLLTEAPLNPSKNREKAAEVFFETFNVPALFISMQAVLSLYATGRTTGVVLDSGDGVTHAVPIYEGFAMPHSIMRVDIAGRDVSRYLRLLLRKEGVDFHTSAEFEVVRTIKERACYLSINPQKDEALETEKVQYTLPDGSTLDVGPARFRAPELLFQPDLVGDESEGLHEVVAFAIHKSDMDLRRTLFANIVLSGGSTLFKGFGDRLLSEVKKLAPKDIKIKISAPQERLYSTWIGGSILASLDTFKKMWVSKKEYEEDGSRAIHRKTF
# Sequence of NDUFA6 (P56556 whole entry): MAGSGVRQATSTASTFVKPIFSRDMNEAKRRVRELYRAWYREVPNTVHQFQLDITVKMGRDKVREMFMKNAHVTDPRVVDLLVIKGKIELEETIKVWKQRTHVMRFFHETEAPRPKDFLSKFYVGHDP
substance,measurement,setting,value
"NAP1L1, P55209",cross-linked residues,NAP1L4,K87 - K105
"SMC2, O95347",cross-linked residues,NCAPD2,K1014 - K78
"NCBP2, P52298",cross-linked residues,NCBP1,K68 - K607
"NDUFA10, O95299",cross-linked residues,NDUFA5,K80 - K30
"NDUFS4, O43181",cross-linked residues,NDUFA6,K73 - K116
"NDUFS7, O75251",cross-linked residues,NDUFAF4,K55 - K107
same,cross-linked residues,NDUFS2,K136 - K78
"NOP2, P46087",cross-linked residues,NIP7,K423 - K72
"IFI35, P80217",cross-linked residues,NMI,K47 - K254
"NOP14, P78316",cross-linked residues,NOC4L,K535 - K342
"UTP15, Q8TED0",cross-linked residues,NOL7,K416 - K210
"NPM3, O75607",cross-linked residues,NPM1,K125 - K27
"PYCR2, Q96C36",cross-linked residues,NUDT5,K47 - K210
"NUP98, P52948",cross-linked residues,NUP160,K1749 - K1096
same,cross-linked residues,RAE1,K175 - K252
"CSE1L, P55060",cross-linked residues,NUP50,K726 - K62
"NUP214, P35658",cross-linked residues,NUP62,K755 - K371
"SEH1L, Q96EE3",cross-linked residues,NUP85,K314 - K59
"NUP62, P37198",cross-linked residues,NUP88,K415 - K642
"PPA1, Q15181",cross-linked residues,OSBPL11,K238 - K660
"PAFAH1B1, P43034",cross-linked residues,PAFAH1B2,K147 - K145
"DNAJC19, Q96DA6",cross-linked residues,PAM16,K93 - K82
"TFIP11, Q9UBB9",cross-linked residues,PAXBP1,K267 - K682
"IMMT, Q16891",cross-linked residues,PDE4DIP,K343 - K1022
"NOL9, Q5SY16",cross-linked residues,PELP1,K670 - K216
"PFKM, P08237",cross-linked residues,PFKP,K476 - K736
"RING1, Q06587",cross-linked residues,PHC2,K297 - K598
"SAP18, O00422",cross-linked residues,PNN,K74 - K109
"NPM1, P06748",cross-linked residues,PNO1,K267 - K77
same,cross-linked residues,RPL23A,K141 - K30
"SNU13, P55769",cross-linked residues,PRPF31,K86 - K315
"PSME1, Q06323",cross-linked residues,PSME2,K190 - K180
"SRSF11, Q05519",cross-linked residues,PUF60,K58 - K69
"ACTR1B, P42025",cross-linked residues,RAD50,K324 - K651
"MRE11, P49959",cross-linked residues,RAD50,K393 - K1190
"XPO1, O14980",cross-linked residues,RAN,K426 - K159
"RNF40, O75150",cross-linked residues,RNF20,K862 - K834
"MAK16, Q9BXY0",cross-linked residues,RPF1,K164 - K302
"WDR74, Q6RFH5",cross-linked residues,RPF1,K151 - K182
"RPLP1, P05386",cross-linked residues,RPLP2,K33 - K25
"HDAC1, Q13547",cross-linked residues,RREB1,K74 - K259
same,cross-linked residues,SIN3A,K220 - K552
"GTPBP4, Q9BZE4",cross-linked residues,RSL24D1,K448 - K88
"RTRAF, Q9Y224",cross-linked residues,RTCB,K185 - K492
"HAUS3, Q68CZ6",cross-linked residues,RUVBL2,K595 - K177
"DRG2, P55039",cross-linked residues,RWDD1,K311 - K166
"SDHB, P21912",cross-linked residues,SDHA,K167 - K167
"NUP43, Q8NFH3",cross-linked residues,SEH1L,K161 - K96
"SEPTIN2, Q15019",cross-linked residues,SEPTIN11,K249 - K190
"SEPTIN6, Q14141",cross-linked residues,SEPTIN2,K191 - K249
"RPS12, P25398",cross-linked residues,SERBP1,K116 - K299
